Data on 22 compounds can be found in PubChem BioAssay (EPA / NIEHS).

“And” between values parts separate entries of the source, which are not always exact repeats. Identical values can stand only once. Records with an inconclusive call do not appear. The source made the active and inactive calls. The calls were made as follows: active = hit-call score of the fitted dose curve at least 0.9, where 1 is the maximum; inconclusive = response in the unintended direction; inactive = score below 0.9.

human MET Proto-Oncogene, Receptor Tyrosine Kinase (MET), MET (gene 4233), sequence (P08581 whole entry, looked up): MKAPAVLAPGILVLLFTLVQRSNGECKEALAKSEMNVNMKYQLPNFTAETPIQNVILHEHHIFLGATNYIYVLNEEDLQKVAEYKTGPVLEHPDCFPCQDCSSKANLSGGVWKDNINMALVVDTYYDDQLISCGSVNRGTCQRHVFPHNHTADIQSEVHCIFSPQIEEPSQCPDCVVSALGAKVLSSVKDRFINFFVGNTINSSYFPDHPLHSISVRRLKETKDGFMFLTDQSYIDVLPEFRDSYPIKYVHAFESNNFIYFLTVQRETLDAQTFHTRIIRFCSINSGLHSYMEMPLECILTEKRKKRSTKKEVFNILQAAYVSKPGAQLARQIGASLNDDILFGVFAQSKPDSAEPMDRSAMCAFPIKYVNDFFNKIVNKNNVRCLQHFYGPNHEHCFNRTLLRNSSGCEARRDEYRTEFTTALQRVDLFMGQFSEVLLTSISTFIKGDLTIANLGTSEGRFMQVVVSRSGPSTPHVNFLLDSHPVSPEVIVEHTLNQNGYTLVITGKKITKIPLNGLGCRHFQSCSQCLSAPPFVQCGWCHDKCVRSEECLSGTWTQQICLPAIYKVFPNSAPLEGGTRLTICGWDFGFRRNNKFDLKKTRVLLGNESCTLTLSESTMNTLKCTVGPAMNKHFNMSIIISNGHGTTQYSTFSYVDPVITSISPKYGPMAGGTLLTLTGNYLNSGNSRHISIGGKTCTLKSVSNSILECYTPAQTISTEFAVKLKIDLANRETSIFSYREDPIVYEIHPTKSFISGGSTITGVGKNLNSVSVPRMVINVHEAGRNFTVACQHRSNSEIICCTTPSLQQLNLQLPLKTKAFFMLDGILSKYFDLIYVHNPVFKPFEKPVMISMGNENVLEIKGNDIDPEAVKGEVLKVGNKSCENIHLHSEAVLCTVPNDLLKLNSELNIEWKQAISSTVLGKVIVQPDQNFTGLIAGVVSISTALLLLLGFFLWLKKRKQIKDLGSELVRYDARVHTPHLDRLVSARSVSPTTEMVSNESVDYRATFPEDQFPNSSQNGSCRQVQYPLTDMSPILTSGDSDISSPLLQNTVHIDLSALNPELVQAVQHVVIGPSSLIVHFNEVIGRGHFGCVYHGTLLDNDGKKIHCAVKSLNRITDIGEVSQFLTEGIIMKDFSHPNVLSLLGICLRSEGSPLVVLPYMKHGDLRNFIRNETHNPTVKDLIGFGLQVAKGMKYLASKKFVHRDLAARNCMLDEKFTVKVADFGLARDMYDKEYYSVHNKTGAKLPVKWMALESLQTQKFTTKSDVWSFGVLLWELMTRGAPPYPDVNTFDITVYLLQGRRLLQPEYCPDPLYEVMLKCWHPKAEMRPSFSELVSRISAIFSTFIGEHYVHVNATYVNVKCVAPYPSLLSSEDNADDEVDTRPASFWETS
human Mitogen-Activated Protein Kinase 1 (MAPK 1), MAPK1 (gene 5594), sequence (P28482 whole entry, looked up): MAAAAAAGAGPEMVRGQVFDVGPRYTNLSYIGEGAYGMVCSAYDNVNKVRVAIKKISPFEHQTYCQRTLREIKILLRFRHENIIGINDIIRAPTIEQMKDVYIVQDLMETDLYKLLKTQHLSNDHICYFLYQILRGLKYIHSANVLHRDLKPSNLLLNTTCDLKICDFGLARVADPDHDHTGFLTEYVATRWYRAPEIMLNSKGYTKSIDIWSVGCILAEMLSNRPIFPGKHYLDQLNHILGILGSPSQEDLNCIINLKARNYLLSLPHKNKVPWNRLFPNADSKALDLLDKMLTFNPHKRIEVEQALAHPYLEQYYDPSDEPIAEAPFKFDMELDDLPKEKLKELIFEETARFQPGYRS
human MAP Kinase-Activated Protein Kinase 2 (MAPKAPK2), MAPKAPK2 (gene 9261), sequence (P49137 whole entry, looked up): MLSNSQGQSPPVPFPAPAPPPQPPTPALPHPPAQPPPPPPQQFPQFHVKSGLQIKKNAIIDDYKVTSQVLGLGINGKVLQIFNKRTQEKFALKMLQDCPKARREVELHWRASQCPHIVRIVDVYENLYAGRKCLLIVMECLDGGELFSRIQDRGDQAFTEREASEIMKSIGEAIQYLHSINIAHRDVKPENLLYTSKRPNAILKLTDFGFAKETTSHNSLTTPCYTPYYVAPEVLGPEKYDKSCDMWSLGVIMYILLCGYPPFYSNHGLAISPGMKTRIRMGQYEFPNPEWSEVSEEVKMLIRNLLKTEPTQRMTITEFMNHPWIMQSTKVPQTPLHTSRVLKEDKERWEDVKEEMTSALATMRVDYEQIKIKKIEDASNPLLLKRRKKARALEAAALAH
Mitogen-activated protein kinase 3 (Homo sapiens), sequence (P27361 whole entry, looked up): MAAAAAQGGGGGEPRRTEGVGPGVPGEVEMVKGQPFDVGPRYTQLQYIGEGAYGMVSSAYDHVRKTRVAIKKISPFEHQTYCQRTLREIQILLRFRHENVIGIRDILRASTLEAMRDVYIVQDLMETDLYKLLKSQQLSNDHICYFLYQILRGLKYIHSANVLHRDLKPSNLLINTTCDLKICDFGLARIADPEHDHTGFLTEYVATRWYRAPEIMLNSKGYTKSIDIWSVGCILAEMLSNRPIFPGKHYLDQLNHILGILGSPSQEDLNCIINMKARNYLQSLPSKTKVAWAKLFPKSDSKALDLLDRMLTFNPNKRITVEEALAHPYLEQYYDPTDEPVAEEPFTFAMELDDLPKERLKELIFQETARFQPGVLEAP
human Phosphodiesterase 10 (PDE10), PDE10A (gene 10846), sequence (Q9Y233 whole entry, looked up): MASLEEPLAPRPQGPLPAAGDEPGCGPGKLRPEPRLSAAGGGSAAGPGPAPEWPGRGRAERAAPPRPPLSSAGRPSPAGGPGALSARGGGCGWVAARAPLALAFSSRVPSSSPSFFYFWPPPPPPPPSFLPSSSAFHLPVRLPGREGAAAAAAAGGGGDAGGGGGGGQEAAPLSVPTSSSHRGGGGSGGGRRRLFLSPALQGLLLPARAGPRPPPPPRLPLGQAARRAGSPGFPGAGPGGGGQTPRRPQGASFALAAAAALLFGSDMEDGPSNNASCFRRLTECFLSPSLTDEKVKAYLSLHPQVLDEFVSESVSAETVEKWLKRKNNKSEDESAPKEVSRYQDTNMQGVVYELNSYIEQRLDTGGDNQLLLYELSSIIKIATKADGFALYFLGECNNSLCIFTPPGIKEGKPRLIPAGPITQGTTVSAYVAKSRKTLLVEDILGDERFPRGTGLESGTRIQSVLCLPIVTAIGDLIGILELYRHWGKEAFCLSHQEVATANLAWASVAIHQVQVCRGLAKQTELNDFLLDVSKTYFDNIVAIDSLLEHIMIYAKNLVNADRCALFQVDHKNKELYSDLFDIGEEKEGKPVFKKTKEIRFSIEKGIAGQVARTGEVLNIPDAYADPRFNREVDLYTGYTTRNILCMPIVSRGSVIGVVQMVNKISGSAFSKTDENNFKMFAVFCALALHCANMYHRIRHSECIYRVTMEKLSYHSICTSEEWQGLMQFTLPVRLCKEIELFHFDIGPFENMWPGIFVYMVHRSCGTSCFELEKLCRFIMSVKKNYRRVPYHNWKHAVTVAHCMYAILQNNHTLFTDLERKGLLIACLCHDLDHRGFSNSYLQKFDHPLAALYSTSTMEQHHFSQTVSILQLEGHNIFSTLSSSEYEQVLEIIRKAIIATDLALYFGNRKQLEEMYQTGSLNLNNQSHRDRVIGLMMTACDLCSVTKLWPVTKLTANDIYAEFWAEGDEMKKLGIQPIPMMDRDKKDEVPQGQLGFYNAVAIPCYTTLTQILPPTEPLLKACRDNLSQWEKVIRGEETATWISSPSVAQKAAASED

The first experiment deals with human c-Jun N-terminal Kinases (JNK2), MAPK9 (gene 5601) (UniProt P45984). As to the kind of experiment: NVS_ENZ_hJNK2: NovaScreen (NVS) Enzymatic Assay for human c-Jun N-terminal Kinases (JNK2) (AID 2283171). The gist of the method: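 Cell-free recombinant human JNK2 activity assay; fluorescent substrate and product separated by electrophoretic mobility shift, read 1 h after dosing. Primary duplicate screen at 25 uM; actives run in concentration-response up to 50 uM, relative to DMSO.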
human c-Jun N-terminal Kinases (JNK2), MAPK9 (gene 5601), sequence (P45984 whole entry, looked up): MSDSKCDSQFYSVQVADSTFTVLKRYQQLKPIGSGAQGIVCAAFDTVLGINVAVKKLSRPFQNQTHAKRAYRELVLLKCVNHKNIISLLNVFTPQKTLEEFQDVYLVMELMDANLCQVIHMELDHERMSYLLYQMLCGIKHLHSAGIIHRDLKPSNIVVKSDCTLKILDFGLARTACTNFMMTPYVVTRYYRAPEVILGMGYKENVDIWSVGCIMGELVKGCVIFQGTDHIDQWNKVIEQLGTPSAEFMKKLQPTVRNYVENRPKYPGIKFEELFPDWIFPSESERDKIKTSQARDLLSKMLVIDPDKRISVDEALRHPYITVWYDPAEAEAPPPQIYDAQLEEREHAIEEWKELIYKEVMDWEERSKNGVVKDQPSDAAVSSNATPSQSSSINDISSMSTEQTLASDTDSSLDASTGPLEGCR
On to `O=C(N[C@H]1CN2CCC1CC2)c1ccc2c(c1)OCCO2`, for which the outcome was inactive.
The same measure, in the same setting: the same measure for `N#Cc1cccnc1`: “inactive”; for `CC(C)O.CC(C)O.OCCN(CCO)CCO.OCCN(CCO)CCO.[Ti]`: “inactive”.

The next experiment has as its target human Mitogen-Activated Protein Kinase 1 (MAPK 1), MAPK1 (gene 5594) (UniProt P28482). Briefly: NVS_ENZ_hMAPK1: NovaScreen (NVS) Enzymatic Assay for human Mitogen-Activated Protein Kinase 1 (MAPK 1) (AID 2283175). In a few lines: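 Cell-free recombinant human MAPK1 enzymatic assay, fluorescence/electrophoretic mobility shift read at 1 h; loss of signal vs DMSO. Primary screen in duplicate at 25 uM; actives (e.g. ≥30% inhibition) run as concentration-response up to 50 uM.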
Consider `O=C(N[C@H]1CN2CCC1CC2)c1ccc2c(c1)OCCO2`, for which the outcome was inactive.
Consider `O=C(O)CC(O)(CC(=O)O)C(=O)O`, for which the compound was called inactive.
Consider `CCCCCCCCCCCCOS(=O)(=O)O`, for which the AC50 was 37.3 µM (active).

In another experiment the target is Mitogen-activated protein kinase 3 (Homo sapiens) (UniProt P27361). As to the kind of experiment: NVS_ENZ_hMAPK3: NovaScreen (NVS) Enzymatic Assay for human Mitogen-Activated Protein Kinase 3 (MAPK 3) (AID 2283177). The gist of the method:
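Cell-free enzymatic assay with recombinant protein and specific substrate; fluorescence and electrophoretic mobility shift read-out 1 h after dosing. Primary screen duplicate at 25 uM; actives then run in concentration-response up to 50 uM, loss of signal versus DMSO.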
In the case of `O=C(N[C@H]1CN2CCC1CC2)c1ccc2c(c1)OCCO2`, the outcome was inactive.
For the compound `O=C1c2ccccc2C(=O)C1C(=O)C(c1ccccc1)c1ccc(Cl)cc1` (centres undefined), the outcome was inactive.
`N#Cc1cccnc1`: the compound was called inactive.
Same read-out and setting: as for `COc1nn(C(=O)NS(=O)(=O)c2ccccc2OC(F)(F)F)c(=O)n1C`, the entry is “inactive”.
As to `CC(C)O.CC(C)O.OCCN(CCO)CCO.OCCN(CCO)CCO.[Ti]`, the AC50 was 0.00287 µM (active).

The next experiment concerns the target human MAP Kinase-Activated Protein Kinase 2 (MAPKAPK2), MAPKAPK2 (gene 9261) (UniProt P49137). As to the kind of experiment: NVS_ENZ_hMAPKAPK2: NovaScreen (NVS) Enzymatic Assay for human MAP Kinase-Activated Protein Kinase 2 (MAPKAPK2) (AID 2283178). In a few lines: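 Cell-free recombinant human MAPKAPK2 activity measured by fluorescence with electrophoretic mobility shift separation of substrate and product, 1 hr after dosing. Loss of signal versus DMSO; primary screen at 25 uM, concentration-response up to 50 uM.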
For the compound `O=C(N[C@H]1CN2CCC1CC2)c1ccc2c(c1)OCCO2`, the call was inactive.
Regarding `CCCCCCCCCCCCc1cccc(S(=O)(=O)O)c1`, the AC50 was 34.3 µM (active).
In the case of `N#Cc1cccnc1`, the compound was called inactive.
Still for that read-out and setting: the same measure for `COc1ccccc1N`: “inactive”.
As for `CC(C)O.CC(C)O.OCCN(CCO)CCO.OCCN(CCO)CCO.[Ti]`, the half-maximal activity concentration (AC50) is 0.00624 µM (active).

A further experiment addresses human MET Proto-Oncogene, Receptor Tyrosine Kinase (MET), MET (gene 4233) (UniProt P08581). As to the kind of experiment: NVS_ENZ_hMet: NovaScreen (NVS) Enzymatic Assay for human MET Proto-Oncogene, Receptor Tyrosine Kinase (MET) (AID 2283180). The gist of the method: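 Cell-free MET kinase assay using recombinant protein and fluorescent substrate, with mobility-shift separation; read 1 h after dosing. Primary duplicate at 25 uM; actives in singleton concentration-response to 50 uM maximum. Signal loss versus DMSO.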
`O=C(N[C@H]1CN2CCC1CC2)c1ccc2c(c1)OCCO2`: the call was inactive.
`CCCCCCCCCCCCc1cccc(S(=O)(=O)O)c1`: the concentration at half-maximal activity (AC50) is 17.8 µM (active).
As for `CCCCCCCCCCCCOS(=O)(=O)O`, the AC50 was 25.4 µM (active).
As for `N#Cc1cccnc1`, the compound was called inactive.
The same measure, in the same setting: as for `Clc1cccc(Cl)c1Cl`, the entry is “inactive”.
Consider `CC(C)O.CC(C)O.OCCN(CCO)CCO.OCCN(CCO)CCO.[Ti]`, for which the half-maximal activity concentration (AC50) was 25 µM (active).

In a further experiment the target is human Mitogen- and Stress-activated Protein Kinase-1 (Msk1), RPS6KA5 (gene 9252) (UniProt O75582). Briefly: NVS_ENZ_hMsk1: NovaScreen (NVS) Enzymatic Assay for human Mitogen- and Stress-activated Protein Kinase-1 (Msk1) (AID 2283187). In a few lines:
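Recombinant kinase with fluorescent substrate; product separated by electrophoretic mobility shift, read 1 h after dosing. Screened in duplicate at 25 uM; hits (e.g. ≥30% inhibition) tested in concentration–response up to 50 uM. DMSO baseline.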
For the compound `CCCCCCCCCCCCc1cccc(S(=O)(=O)O)c1`, the AC50 is 25.2 µM (active).
Regarding `Clc1cccc(Cl)c1Cl`, the result was inactive.
For `CC(C)O.CC(C)O.OCCN(CCO)CCO.OCCN(CCO)CCO.[Ti]`, the half-maximal activity concentration (AC50) is 0.109 µM (active).

The next experiment has as its target human NIMA (Never In Mitosis Gene A)-Related Kinase 2 (NEK2), NEK2 (gene 4751) (UniProt P51955). As to the kind of experiment: NVS_ENZ_hNEK2: NovaScreen (NVS) Enzymatic Assay for human NIMA (Never In Mitosis Gene A)-Related Kinase 2 (NEK2) (AID 2283188). The gist of the method:
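Cell-free NEK2 enzyme activity after 1 h exposure, read by fluorescence with electrophoretic mobility shift separating substrate and product. Primary screen in duplicate at 25 uM; actives then run as concentration series. Loss of signal versus DMSO scored.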
Regarding `CCCCCCCCCCCCc1cccc(S(=O)(=O)O)c1`, the AC50 was 12.2 µM (active).
For `N#Cc1cccnc1`, the compound was classed as inactive.
With `Clc1cccc(Cl)c1Cl`, the compound was classed as inactive.
Regarding `CC(C)O.CC(C)O.OCCN(CCO)CCO.OCCN(CCO)CCO.[Ti]`, the AC50 was 17.5 µM (active).

For another experiment, the target named is human p21 Activated Kinase 4 (PAK4), PAK4 (gene 10298) (UniProt O96013). Briefly: NVS_ENZ_hPAK4: NovaScreen (NVS) Enzymatic Assay for human p21 Activated Kinase 4 (PAK4) (AID 2283189). In a few lines:
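Cell-free recombinant human PAK4 activity assay; fluorescent substrate and product separated by electrophoretic mobility shift, read 1 h after dosing. Initially tested in duplicate at 25 uM, relative to DMSO baseline.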
In the case of `O=C(N[C@H]1CN2CCC1CC2)c1ccc2c(c1)OCCO2`, the outcome was inactive.
The same measure, in the same setting: the same measure for `CCCCCCCCCCCCOS(=O)(=O)O`: “inactive”; for `N#Cc1cccnc1`: “inactive”.
Take `CN(C)C(=S)S`: the call was inactive.
Consider `Clc1cccc(Cl)c1Cl`, for which the compound was called inactive.
On to `COc1nn(C(=O)NS(=O)(=O)c2ccccc2OC(F)(F)F)c(=O)n1C`, for which the AC50 is 17.4 µM (active).
Regarding `CC(C)O.CC(C)O.OCCN(CCO)CCO.OCCN(CCO)CCO.[Ti]`, the AC50 was 0.00229 µM (active).

In another experiment the target is human Matrix Metalloproteinase-9 (MMP9), MMP9 (gene 4318) (UniProt P14780). Briefly: NVS_ENZ_hMMP9: NovaScreen (NVS) Enzymatic Assay for human Matrix Metalloproteinase-9 (MMP9) (AID 2283190).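 Also: cell-free recombinant MMP9 protease activity read by fluorescent substrate signal; active means inhibition seen as loss of fluorescence signal versus DMSO.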 In a few lines: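 Cell-free recombinant MMP9 enzyme activity measured by fluorescence intensity 1 h after dosing. Primary screen in duplicate at 25 uM, actives followed in concentration series; loss of signal relative to DMSO.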
human Matrix Metalloproteinase-9 (MMP9), MMP9 (gene 4318), sequence (P14780 whole entry, looked up): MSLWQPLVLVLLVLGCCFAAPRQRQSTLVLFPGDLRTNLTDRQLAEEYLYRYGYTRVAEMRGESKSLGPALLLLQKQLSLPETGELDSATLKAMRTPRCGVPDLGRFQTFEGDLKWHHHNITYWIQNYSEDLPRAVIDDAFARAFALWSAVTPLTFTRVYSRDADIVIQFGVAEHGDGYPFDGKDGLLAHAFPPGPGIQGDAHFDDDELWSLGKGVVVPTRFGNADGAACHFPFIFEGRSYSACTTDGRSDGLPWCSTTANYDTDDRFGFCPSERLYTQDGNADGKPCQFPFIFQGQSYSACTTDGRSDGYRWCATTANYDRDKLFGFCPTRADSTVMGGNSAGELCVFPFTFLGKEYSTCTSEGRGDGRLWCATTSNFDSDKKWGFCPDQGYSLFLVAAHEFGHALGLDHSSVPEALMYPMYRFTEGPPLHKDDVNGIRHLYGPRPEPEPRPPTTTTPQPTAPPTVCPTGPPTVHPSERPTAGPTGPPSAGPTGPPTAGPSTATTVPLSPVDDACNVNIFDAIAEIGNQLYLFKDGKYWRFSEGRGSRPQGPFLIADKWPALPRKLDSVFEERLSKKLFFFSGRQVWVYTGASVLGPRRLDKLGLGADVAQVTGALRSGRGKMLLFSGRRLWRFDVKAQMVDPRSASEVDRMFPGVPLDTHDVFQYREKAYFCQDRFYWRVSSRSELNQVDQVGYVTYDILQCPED
In the case of `OC[P+](CO)(CO)CO`, the AC50 was 1.27 µM (active) and 3.16 µM (active).
Take `CCOP(=O)(OCC)OC(=CCl)c1ccc(Cl)cc1Cl`: the half-maximal activity concentration (AC50) is 22.8 µM (active).
For `CC(C)(C#N)N=NC(C)(C)C#N`, the AC50 was 6.44 µM (active).
For `CC(C)(c1ccccc1)c1cc(-n2nc3ccccc3n2)c(O)c(C(C)(C)c2ccccc2)c1`, the concentration at half-maximal activity (AC50) is 1.24 µM (active).
Regarding `C#CCOC(=O)/C=C(C)/C=C/CC(C)CCCC(C)C` (centres undefined), the AC50 is 7.1 µM (active).
Turning to `CC1(C)[C@H](C(=O)O[C@H](C#N)c2cccc(Oc3ccccc3)c2)[C@@H]1/C=C(\Cl)C(F)(F)F`, the concentration at half-maximal activity (AC50) was 7.08 µM (active).
In the case of `C[N+](C)(C)Cc1ccccc1`, the AC50 was 8.55 µM (active) and 5.15 µM (active).
As to `Oc1c(Br)cc(Br)cc1Br`, the compound was called inactive.
Regarding `[Cl][Sn]([c]1ccccc1)([c]1ccccc1)[c]1ccccc1`, the result was inactive.
Turning to `CCCCN(CCCC)C(=S)[S-].CCCCN(CCCC)C(=S)[S-].[Ni+2]`, the AC50 is 12.5 µM (active).
With `CC(C)(C)c1cc([N+](=O)[O-])cc(C(C)(C)C)c1O`, the concentration at half-maximal activity (AC50) is 1.64 µM (active).

For a further experiment, the target named is cAMP-dependent protein kinase catalytic subunit alpha (Homo sapiens) (UniProt P17612). Briefly: NVS_ENZ_hPKA: NovaScreen (NVS) Enzymatic Assay for human Protein Kinase A (PKA) (AID 2283192). In a few lines: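 Recombinant human PKA with specific fluorescent substrate, product separated by electrophoretic mobility shift, read 1 h after dosing. Primary screen at 25 uM in duplicate; actives then run in concentration-response up to 50 uM, activity relative to DMSO.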
With `O=C(N[C@H]1CN2CCC1CC2)c1ccc2c(c1)OCCO2`, the result was inactive.
On to `CCCCCCCCCCCCc1cccc(S(=O)(=O)O)c1`, for which the half-maximal activity concentration (AC50) was 29.9 µM (active).
For the compound `N#Cc1cccnc1`, the compound was called inactive.
On the same count and under the same terms, the same measure for `CN(C)C(=S)S`: “inactive”.
Take `CC(C)O.CC(C)O.OCCN(CCO)CCO.OCCN(CCO)CCO.[Ti]`: the half-maximal activity concentration (AC50) was 0.00229 µM (active).

For another experiment, the target named is human Phosphodiesterase 5 (PDE5), PDE5A (gene 8654) (UniProt O76074). As to the kind of experiment: NVS_ENZ_hPDE5: NovaScreen (NVS) Enzymatic Assay for human Phosphodiesterase 5 (PDE5) (AID 2283194). In a few lines:
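Recombinant human PDE5 with specific substrate, read 1 h after dosing by fluorescence with electrophoretic mobility-shift separation of substrate and product. Initial single-concentration duplicate screen at 25 uM, actives followed in concentration series; loss of activity versus DMSO.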
Turning to `CCCCCCCCCCCCc1cccc(S(=O)(=O)O)c1`, the AC50 is 14.7 µM (active).
As for `N#Cc1cccnc1`, the AC50 is 40.8 µM (active).
As for `CC1(C)[C@H](C(=O)O[C@H](C#N)c2cccc(Oc3ccccc3)c2)[C@@H]1/C=C(\Cl)C(F)(F)F`, the outcome was inactive.

A further experiment concerns the target human Phosphodiesterase 10 (PDE10), PDE10A (gene 10846) (UniProt Q9Y233). Briefly: NVS_ENZ_hPDE10: NovaScreen (NVS) Enzymatic Assay for human Phosphodiesterase 10 (PDE10) (AID 2283195). The gist of the method: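 Fluorescence/mobility-shift readout of PDE10A enzyme activity, taken 1 h post-dosing. Primary screen in duplicate at 25 uM; actives (e.g. ≥30% inhibition) retested as singleton concentration-response, top concentration 50 uM.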
On to `OC[P+](CO)(CO)CO`, for which the AC50 is 9.04 µM (active).
For `O=C(N[C@H]1CN2CCC1CC2)c1ccc2c(c1)OCCO2`, the result was inactive.
Still for that read-out and setting: the same measure for `COc1ccccc1N`: “inactive”; for `CC1(C)[C@H](C(=O)O[C@H](C#N)c2cccc(Oc3ccccc3)c2)[C@@H]1/C=C(\Cl)C(F)(F)F`: “inactive”.
